Results from PubChem BioAssay (NCI).
About 83,000 compounds went through this panel and 20% of them were active in at least one assay; those are over-represented in the sample as a whole.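 Growth was measured after 48 h exposure to one concentration of compound in 96-well plates. Values under 10 count as active.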 The source made the active and inactive calls.

system: CCRF-CEM leukemia; experiment: NCI-60 one-dose screen, 48 h (100 = growth as untreated, 0 = no growth, -100 = all killed); conditions: 10 µM unless noted

Row | Compound | growth
1 | COc1ccccc1-n1cnc(N)c1C(=O)c1cc(OC)c(OC)c(OC)c1 | 24.2% (inactive)
2 | CN(C)CCCC1(c2ccc(F)cc2)OCc2cc(-c3ccc(C(F)(F)F)nc3)ccc21 (centres undefined) | 69.1% (inactive)
3 | Cc1ccc2c(c1)c(-c1nc(-c3c[nH]c4ncccc34)cs1)cn2C | 77.7% (inactive)
4 | CC1(C)C(=O)/C(=C\c2ccco2)C[C@]2(C)[C@H]3CC[C@@H]4[C@@H](C(=O)/C=C/c5ccco5)CC[C@@]4(C)[C@]3(C)CC[C@@H]12 | 50.6% (inactive)
5 | Cc1ccc(-c2nc([P+](c3ccccc3)(c3ccccc3)c3ccccc3)c(N3C[C@H]4C[C@H](C3)c3cccc(=O)n3C4)o2)cc1 | 78.4% (inactive)
6 | C=C(C)[C@@H]1CC[C@]2(CN)CC[C@]3(C)[C@H](CC[C@@H]4[C@@]5(C)CCC(=O)NC(C)(C)[C@@H]5CC[C@]43C)[C@@H]12 | 20.9% (inactive)
7 | CC(=O)O[C@H]1CC[C@]2(C)[C@H]3C(=O)C=C4[C@@H]5C[C@](C)(C(=O)N6CCCNCC6)CC[C@]5(C)CC[C@@]4(C)[C@]3(C)CC[C@H]2C1(C)C | -31.5% (active)
8 | CCCCCC1CCCCN1C(=O)OCC (centres undefined) | 96.6% (inactive)
9 | Cn1cc(-c2nc(-c3c[nH]c4ncccc34)cs2)c2cc(Br)ccc21 | 58.9% (inactive)
10 | O=C(N/N=C\c1ccccc1O)C1CC1 | 83.7% (inactive)
11 | COc1ccc(OCC(CO)N2CCN(c3ccccc3)CC2)cc1 (centres undefined) | 112% (inactive)
12 | Cn1cc(-c2nc(-c3c[nH]c4ncccc34)cs2)c2ccccc21 | 75.5% (inactive)
13 | CC1(C)CC[C@]2(C(=O)Nc3ccccn3)CC[C@]3(C)C(=CC[C@@H]4[C@@]5(C)C/C(=C/c6ccncc6)C(=O)C(C)(C)[C@@H]5CC[C@]43C)[C@@H]2C1 | 25.4% (inactive)
14 | C=C(C)[C@@H]1CC[C@]2(C(=O)O)CC[C@]3(C)[C@H](CC[C@@H]4[C@@]5(C)C/C(=C/c6cccc(I)c6)C(=O)C(C)(C)[C@@H]5CC[C@]43C)[C@@H]12 | 25.6% (inactive)
15 | CC(=O)O[C@H]1CC[C@@]2(C)C(=CC[C@@H]3[C@@H]2CC[C@]2(C)C(=O)N(O)C(=O)C[C@@H]32)C1 | 86% (inactive)
16 | COc1ccc2c(c1)c(-c1nc(-c3c[nH]c4ncccc34)cs1)cn2C | 51.7% (inactive)
17 | CCOc1ccc(NC(=O)c2ccccc2-c2ccccc2C(=O)O)cc1 | 99.5% (inactive)

system: MOLT-4 leukemia; experiment: as above; conditions: 10 µM unless noted

Row | Compound | growth
18 | Cn1c(/C(C#N)=C/c2ccc3ccccc3c2)cc2ccccc21 | 19.9% (inactive)
19 | Cn1cc(-c2nc(-c3c[nH]c4ncccc34)cs2)c2cc(F)ccc21 | 23.9% (inactive)
20 | CC(=O)N1N=C(c2ccc(C)cc2)CC1c1ccc(Oc2ccc(Br)cc2)cc1 (centres undefined) | 71.3% (inactive)
21 | NC1=NN=C2N(N)C(=O)c3cnn(-c4ccccc4)c3N2c2nc(-c3ccccc3)cc(-c3ccccc3)c21 | 91.6% (inactive)
22 | CN(C)c1ccc(-c2ccc(-c3ccc(C(=N)N)c(F)c3)s2)cc1 | -19.3% (active)
23 | Cc1c(C)c2c(c(C)c1NC(=O)CCCCCCC(=O)O)CCC(C)(CCCC(C)CCCC(C)CCCC(C)C)O2 (centres undefined) | 76.7% (inactive)
24 | Cc1cc(C)nc(NC(N)=NCCc2ccccc2)n1 | 47.7% (inactive)
25 | C=C(C)[C@@H]1CC[C@]2(C(=O)O)CC[C@]3(C)[C@H](CC[C@@H]4[C@@]5(C)C/C(=C/c6ccc(OC)cc6)C(=O)C(C)(C)[C@@H]5CC[C@]43C)[C@@H]12 | 15.3% (inactive)
26 | COc1ccc2[nH]cc(-c3nc(-c4c[nH]c5ncccc45)cs3)c2c1 | 8.76% (active)
27 | Cn1cccc1/C=C1/SC(=S)N(CCc2ccc(O)cc2)C1=O | 31% (inactive)
28 | CN1CCN(CCOc2ccc(-c3cnc4c(-c5ccccc5F)cnn4c3)cc2)CC1 | -9.43% (active)
29 | Cc1ccc(-c2nc([P+](c3ccccc3)(c3ccccc3)c3ccccc3)c(N3CCOCC3)o2)cc1 | -8.12% (active)
30 | O=C1OC(c2ccc(Cl)c(Cl)c2)=C/C1=C/c1cccc([N+](=O)[O-])c1 | 103% (inactive)
31 | COc1ccccc1-n1cnc(N)c1C(=O)c1cc(OC)c(OC)c(OC)c1 | 50.8% (inactive)
32 | CN(C)CCCC1(c2ccc(F)cc2)OCc2cc(-c3ccc(C(F)(F)F)nc3)ccc21 (centres undefined) | 53.6% (inactive)
33 | Cc1ccc2c(c1)c(-c1nc(-c3c[nH]c4ncccc34)cs1)cn2C | 75.2% (inactive)

Row | Compound | growth
34 | CC1(C)C(=O)/C(=C\c2ccco2)C[C@]2(C)[C@H]3CC[C@@H]4[C@@H](C(=O)/C=C/c5ccco5)CC[C@@]4(C)[C@]3(C)CC[C@@H]12 | 68.3% (inactive)
35 | Cc1ccc(-c2nc([P+](c3ccccc3)(c3ccccc3)c3ccccc3)c(N3C[C@H]4C[C@H](C3)c3cccc(=O)n3C4)o2)cc1 | 96.6% (inactive)
36 | C=C(C)[C@@H]1CC[C@]2(CN)CC[C@]3(C)[C@H](CC[C@@H]4[C@@]5(C)CCC(=O)NC(C)(C)[C@@H]5CC[C@]43C)[C@@H]12 | 21.5% (inactive)
37 | Nc1c(Cl)cc(N=Nc2ccccc2)cc1Cl | 90.3% (inactive)
38 | CC(=O)O[C@H]1CC[C@]2(C)[C@H]3C(=O)C=C4[C@@H]5C[C@](C)(C(=O)N6CCCNCC6)CC[C@]5(C)CC[C@@]4(C)[C@]3(C)CC[C@H]2C1(C)C | -23.6% (active)
39 | CCCCCC1CCCCN1C(=O)OCC (centres undefined) | 79.9% (inactive)
40 | Cn1cc(-c2nc(-c3c[nH]c4ncccc34)cs2)c2cc(Br)ccc21 | 69.1% (inactive)
41 | O=C(N/N=C\c1ccccc1O)C1CC1 | 101% (inactive)
42 | COc1ccc(OCC(CO)N2CCN(c3ccccc3)CC2)cc1 (centres undefined) | 116% (inactive)
43 | Cn1cc(-c2nc(-c3c[nH]c4ncccc34)cs2)c2ccccc21 | 77.8% (inactive)
44 | CC1(C)CC[C@]2(C(=O)Nc3ccccn3)CC[C@]3(C)C(=CC[C@@H]4[C@@]5(C)C/C(=C/c6ccncc6)C(=O)C(C)(C)[C@@H]5CC[C@]43C)[C@@H]2C1 | 11.6% (inactive)
45 | C=C(C)[C@@H]1CC[C@]2(C(=O)O)CC[C@]3(C)[C@H](CC[C@@H]4[C@@]5(C)C/C(=C/c6cccc(I)c6)C(=O)C(C)(C)[C@@H]5CC[C@]43C)[C@@H]12 | 13% (inactive)
46 | Oc1cccc2oc(=S)[nH]c12 | 99.5% (inactive)
47 | CC(=O)O[C@H]1CC[C@@]2(C)C(=CC[C@@H]3[C@@H]2CC[C@]2(C)C(=O)N(O)C(=O)C[C@@H]32)C1 | 79.5% (inactive)
48 | O=C(O)c1cccc2c1Cc1cc([N+](=O)[O-])ccc1-2 | 94% (inactive)
49 | CCOc1ccc(NC(=O)c2ccccc2-c2ccccc2C(=O)O)cc1 | 83.6% (inactive)
